Structures are written as SMILES. Screen size: about 410,000 compounds; about 18,000 (4.4%) were called active. Roughly 7% stayed inconclusive and do not appear here. For the sample, actives were picked, then their nearest neighbours and some compounds at random. Values without a mark were called inactive. No stated cut-off is given here; in the data, active means activity change below about -60%; inconclusive means no clear call, values can overlap the other calls; inactive means above about -39%.
On the % scale 0 is the no-effect control and ±100 the full control effect.

The test in a line: qHTS Assay for inhibitors of the human cytomegalovirus (HCMV). As to conditions: HFF cells, HCMV-luciferase reporter, 72 h; at 57.5 µM; hits give low values. In short, it runs like this: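 Cell-based, HFFs, 1000 cells/well, 16 h 37C; cpds in DMSO + HCMV-luc, MOI 1 PFU/cell; 72 h 37C; OneGlo luminescence after 5 min RT; norm. to buffer vs Salinomycin 10uM.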
(In general: qHTS replaces the single test concentration by a dilution series.)
Take `CSc1nn(Cc2cccc(C)c2)c(N)c1S(=O)(=O)c1ccccc1`: the activity change, negative = inhibition is -39.1%. For `CCCNC(=O)C(CC)n1nc(CC)n2c(cc3oc(C)cc32)c1=O` (configuration not stated), the activity change, negative = inhibition is -16.8%.

For the molecule `O=C(CSc1nnc2c(n1)[nH]c1ccccc12)NC1CCCCC1`, the activity change, negative = inhibition was -65.5% (active). To `Cc1ccc2nc(-c3ccccc3)c(CC3CCCCC3)n2c1` belongs 43.3%; to `Cc1nc(SCC(=O)NC2CCCC2)[nH]c(=O)c1C`, -10.8%. Consider `CCc1ccc2oc(=O)cc(CN3CCCCC3C)c2c1` (configuration not stated), for which the activity change, negative = inhibition is -19%. The figure for `O=C1OCCC1=COCCCCOC=C1CCOC1=O` is 19%; for `Cc1ccc(NC(=O)CSc2nc3c([nH]c4ccccc43)c(=O)n2-c2ccccc2)cc1Cl` it is -24%. To `CCN(CC)c1ccc(/C=N/NC(=O)c2cnccn2)c(O)c1` belongs -98.7% (active); to `CCN(CCCNC(=O)CSc1cc(=O)n(C)c2cc(Cl)ccc12)c1cccc(C)c1`, 1.12%; to `Cc1cc(OCC(=O)NCC2(N(C)C)CCCCC2)cc(C)c1Cl`, -11.2%.

With `Brc1ccc(-c2n(-c3ccccn3)c3ccccc3[n+]2-c2ccccn2)cc1`, the activity change, negative = inhibition is -11.9%. The figure for `CCC1(C)CC(=O)c2c(ccc3oc(C(=O)Nc4ccc(C(C)=O)cc4)c(C)c23)O1` (configuration not stated) is -8.87%; for `ClC1(Cl)CC1CSc1ncn[nH]1` (configuration not stated) it is 62.8%; for `CCCCNC(=O)c1cc(-c2ccc(Cl)c(Cl)c2)on1` it is 27.6%. Consider `COc1ccc(C(CCN(Cc2ccc(OC)c(OC)c2)C(=O)CCl)c2ccccc2)cc1` (configuration not stated), for which the activity change, negative = inhibition was -91.8% (active). To `O=C(CSc1oc(-c2ccco2)nc1S(=O)(=O)c1ccccc1)c1ccc(Cl)cc1` belongs -17.5%.

On to `COC(=O)c1sccc1S(=O)(=O)N(CC(=O)Nc1ccc(C)c(F)c1)c1ccc(C)c(C)c1`, for which the activity change, negative = inhibition was -9.21%. `CCOC(=O)c1c(-c2ccc(C)cc2C)csc1NC(=O)CSc1nnnn1C`: the activity change, negative = inhibition is -95.4% (active). The figure for `Cc1cc2c(cc3c(SCc4cccc(Cl)c4)nnc(C)n32)o1` is 4.43%. The figure for `Cn1c(=O)c2c(nc(SCC(=O)Nc3ccc(F)cc3)n2Cc2ccccc2)n(C)c1=O` is 5.41%. The figure for `O=C(CC(CC(=O)c1ccccc1)c1ccco1)c1ccccc1` is -38.2%; for `CC(C)NC(=O)c1nnc2n1CCN(C(=O)C1(c3ccc(Cl)cc3)CCCC1)C2` it is -2.1%; for `Cc1nc(SCC(=O)N2CCN(c3ccccc3)CC2)[nH]c(=O)c1C` it is 17.7%. Consider `CC(C)N(C(=O)Cn1c(SCC(=O)N2CCN(c3ccccc3)CC2)nc2ccccc21)C(C)C`, for which the activity change, negative = inhibition is -20.6%. For the molecule `COc1ccccc1CNC(=O)c1ccc(-n2c(C)cc3c2CCCC3)cc1`, the activity change, negative = inhibition was -28.5%. As to `COC(=O)CCNc1ccc2c(c1)OCCO2`, the activity change, negative = inhibition is -79.1% (active).

In the case of `COc1ccccc1CNc1nc(Nc2ccccc2Cl)c2sccc2n1`, the activity change, negative = inhibition is -67.2% (active). The figure for `CC1(C)C2CC=C(/C=N/NC(=O)c3ccc(Cl)cc3)C1C2` (configuration not stated) is 23.1%; for `CCOC(=O)c1c(C2CC2)csc1NC(=O)CSCc1c(C)noc1C` it is 42.9%; for `O=C(c1ccccc1)N1CC(=O)N2[C@@H](CO)[C@@H](c3ccc(Br)cc3)[C@@H]2C1` it is 14.7%. On to `O=S(=O)(c1ccc(F)cc1)N1CCN=C1SCc1cccc(F)c1`, for which the activity change, negative = inhibition was -18.5%. With `Cc1cc([N+](=O)[O-])ccc1NC1CCCC1`, the activity change, negative = inhibition was -71.6% (active).

For the molecule `CCC(=O)N1c2ccccc2CC1C(=O)N1CCN(c2cccc(OC)c2)CC1` (configuration not stated), the activity change, negative = inhibition was 16.8%. To `Cc1ccc(S(=O)(=O)c2nc(-c3ccco3)oc2SCC(=O)Nc2ccc(F)cc2)cc1` belongs 1.94%. To `CCOC(=O)c1cccc(NC(=O)Cn2cnc3nc4c(cc3c2=O)CCCC4)c1` belongs 4.14%; to `CCOc1ccccc1Nc1nnc(SCc2ccc(C(=O)OC)o2)s1`, -61.9% (active).

Consider `CC(/C=C/c1ccccc1)=N\NC(=O)C1CC1(C)c1ccccc1` (configuration not stated), for which the activity change, negative = inhibition is -62.3% (active).

As for `Cc1ccc(N(CC(=O)NCC2CCCO2)C(=O)CNS(=O)(=O)c2ccc(Cl)cc2)cc1` (configuration not stated), the activity change, negative = inhibition is 43.5%. The figure for `COC(=O)c1ccc(S(=O)(=O)N2CCC(c3nc4ccccc4o3)CC2)cc1` is -36.4%; for `COc1ccc(CCN2CC(C(=O)OCC(=O)NCc3ccccc3Cl)CC2=O)cc1OC` (configuration not stated) it is 16.6%. To `CCc1ccccc1NC(=O)N1CCC2(CC1)Oc1ccccc1C(=O)N2Cc1ccccc1F` belongs 6.91%. For `CCc1ccc(NC(=O)Cn2c(=O)n(CCC(=O)NCc3ccc4c(c3)OCO4)c(=O)c3ccccc32)cc1`, the activity change, negative = inhibition was 7.9%. To `CCC(=O)N1CCc2cc(CNC(=O)Nc3ccccc3Cl)ccc21` belongs 38.6%; to `CCOC(=O)[C@H]1[C@H]2COc3ccc(Br)cc3[C@@H]2N2C(=O)CN(C)C(=O)[C@@]12C`, 4.78%.

On to `Cn1c(C(=O)NCCCN2CCN(c3cccc(Cl)c3)CC2)cc2c(=O)n(C)c3ccccc3c21`, for which the activity change, negative = inhibition was -68.6% (active). The figure for `CCOc1cc2[nH]c(=S)n(Cc3ccc(C(=O)N4CCN(C)CC4)cc3)c(=O)c2cc1OCC` is -95.9% (active).
